Results taken from ChEMBL document CHEMBL4513216, “Probing the Open Global Health Chemical Diversity Library for Multistage-Active Starting Points for Next-Generation Antimalarials” (ACS Infect Dis, 2020).
Out of some 69,000 compounds screened, about 8,600 (12%) showed an effect of 50% or more. The entries come from a sample that favours strong results as a whole.

What follows are compounds tested on Plasmodium berghei (assay: Screen against P. berghei liver stage (PbLuc), transformed with Luciferase, at 10uM). Conditions: tested at 10 uM.
Format: functional, HepG2

SMILES	INHIBITION
Cc1cc(C(=O)NC(C)c2nnn[nH]2)c2cccc(C)c2n1 (centres undefined)	60%
O=C(c1cc(C2CC2)on1)N1C[C@H]2CC[C@](O)(c3ccc(F)cc3)[C@H]2C1	1.75%
Cc1[nH]c2ccccc2c1-c1ccnc(NCCN2CCCCC2)n1	61.9%
CC(C)c1nc(CNc2nccc(CCC(F)(F)F)n2)cs1	16.2%
O=C(c1ccncc1F)N1CCc2ncnc(-c3ccncc3)c2CC1	-7.39%
O=C(Nc1cc(Cl)ccc1N1CCCCC1)c1ccccn1	56.3%
COc1cc2c(nn1)CCN(Cc1nc(Cc3ccccc3)no1)C2	-112%
COc1cccc(F)c1CN1CCC(c2nccc(C)n2)C1 (centres undefined)	1.35%
N#Cc1c(CN2CCCC2Cn2cncn2)cn2ccccc12 (centres undefined)	-36%
CCOC(=O)c1ccc(NC(=O)c2c(O)nc3c(c2O)CCCC3)cc1	27.5%
CC(C)(C)CN1CC(COc2ccccc2)Oc2ccncc2S1(=O)=O (centres undefined)	59.3%
CC1CCCCN1C(=O)c1ccn(COc2ccc(F)cc2)n1 (centres undefined)	-3.11%
COc1cc(N2C[C@@H]3COC[C@]3(COc3ccccn3)C2)ncn1	-6.3%
O=C(NCC1(O)CCSCC1)c1ccoc1	-2.04%
CN(C)Cc1nc(C(=O)N2CCCC(COc3ccc(F)cc3)C2)cs1 (centres undefined)	15.7%
COc1cccc(CNc2c(O)c(=O)c2=O)c1	0.207%
O=C(NC1CCCCC1)N1CCc2onc(COc3cccnc3)c2C1	40.4%
Cc1cccc(N2CCC3(CCCN(C(=O)c4cccnc4)C3)C2)n1 (centres undefined)	-19.1%
Cc1ncccc1Oc1ncnc(N2CCCC(O)(CO)CC2)c1C (centres undefined)	36.7%
Cc1cc(N(C)C)nc(N2CCN(Cc3nccn3C)CC2)n1	-87%
CCC(C)N(CCOC)Cc1nc2c(cnn2C)c(=O)[nH]1 (centres undefined)	14.22%
COc1ccccc1OCCCN1CC=C(c2cnn(C)c2)CC1	30.1%

SMILES	INHIBITION
Cc1c(Cl)cccc1NCc1nc2n(n1)CCCCC2	26.7%
O=C(c1cc[nH]n1)N1CCc2c(nc(N3CCCCC3)[nH]c2=O)C1	3.91%
O=C(NC1CC(F)(F)C1)[C@]12COC[C@H]1CN(Cc1ccsc1)C2	35.8%
Cc1ocnc1C(=O)N1CC[C@@]2(O)CCN(C(=O)N3CCCC3)C[C@H]2C1	36.5%
Cc1cc(N(Cc2ccon2)S(C)(=O)=O)ccc1Br	-22.6%
Cc1ccc(N2CCN(C(=O)COc3ncccn3)CC2)nn1	-38.7%
COCCN(Cc1ccoc1)C(=O)c1ccccc1Cl	-33.2%
CC(C)C(=O)N1CCC(C)(c2cc(O)[nH]n2)CC1	-4.87%
Cc1ccc(CNCc2nnc3n2CC(C(F)(F)F)CC3)cc1 (centres undefined)	45.1%
CC[C@@]1(O)CCN(CCCOc2ccc(C(N)=O)cc2)C[C@H]1O	50.5%
CCC(=O)N(C)C1CCN(Cc2ncc(C)c(OC)c2C)CC1	10.8%
c1ccc(CNc2nc(N3CCOCC3)nc3nccnc23)cc1	30.7%
CCC(CO)N(CC=C(C)C)Cc1ccsc1 (centres undefined)	55%
O=C(COCc1ccccc1)N1CCCn2cncc2C1	14.5%
COCCC(=O)N1CCC2(CN(Cc3cccc(Cl)c3)C2)C1	81.2%
Cc1nc(CN2CCn3cc(CNC(=O)C4CCC4)nc3C2)cs1	-3.1%
CCc1cccc(N2CCC(NC(=O)c3ccoc3C)CC2)c1	70.8%
O=C(CCN1CCCCO1)NC1CCCN(CC2CCCCC2)C1 (centres undefined)	11.2%
CN1CC(=O)N(c2ccsc2)CC12CCN(C(=O)Nc1ccccc1)C2 (centres undefined)	1.94%
O=C(c1cncs1)N1CCOCC(Cc2ccccn2)C1 (centres undefined)	13.94%
CCOC[C@@H]1CCC[C@]12CN(S(=O)(=O)c1cn(C)cn1)CCO2	35.5%
O=C1C(n2nnc(-c3ccsc3)n2)CCN1CC(F)(F)F (centres undefined)	-35.9%

SMILES	INHIBITION
CCOC1COC2(CCN(C(=O)c3cccc(C)n3)CC2)C1 (centres undefined)	63.3%
CNc1cc(C)nc(C2CN(Cc3ccc(Cl)cn3)CCO2)c1 (centres undefined)	-35.8%
c1nc(CCNc2nc(C3CC3)nc3c2CCNCC3)c[nH]1	-3.77%
CCN1CCCC1CNC(=O)CCSc1ccc2c(c1)OCCO2 (centres undefined)	38.5%
CCn1cc2[nH]c(OC)c(CNC(=O)CCC3CCCC3)cc-2c1=O	34.4%
COCCNC(=O)[C@@]12CCO[C@@H]1CCN(Cc1ccc(OC)cc1)C2	39.2%
CNS(=O)(=O)Cc1cccc(CNc2ccc(Cl)cn2)c1	45.2%
Cc1ccc(C)c(-c2csc(N)c2C#N)c1	64.7%
CC1CCN(CC(=O)NC2CCN(C(C)c3ccccc3)CC2)CC1 (centres undefined)	-1.845%
CCN(C(=O)C1Cc2cc(Cl)ccc2O1)C1CC1 (centres undefined)	38.3%
CSc1ccc2cc(CN(C)CCc3cn[nH]c3)c(=O)[nH]c2c1	20.8%
O=C(c1cn(CC(=O)N2CCCC2)c2ccccc12)C1CC1	71.7%
c1cc2c(cc1CN1CC[C@H]3[C@H]1CCN3CC1CC1)OCO2	6.27%
Cc1ccoc1C(=O)N1CCn2nnc(COc3cccnc3)c2C1	17.1%
CCn1cnnc1CNC(=O)c1ccc(Cl)cc1I	44.1%
COc1ccc(-n2cc(CNC(=O)c3ccccn3)nn2)cc1	-15.9%
CCn1ccnc1C1CCN(Cc2c(F)cccc2F)CC1	43.9%
Cc1ccc(-n2ccnc2-c2cn(C3CCNCC3)nn2)c(Cl)c1	45.8%
CN1[C@H](Cn2cncn2)C[C@@H]2CN(C3CCOCC3)CC[C@@H]21	34.6%
COc1ccc2cc(NC(=O)CCNc3nc(C)cc(C)n3)cnc2c1	73%
COCCCN(Cc1ccccc1Cl)C1CCS(=O)(=O)C1 (centres undefined)	33.4%
O=C1CC2(CCN(CC3CC3)C2)CN1c1ccc2c(c1)OCO2 (centres undefined)	25%

SMILES	INHIBITION
CN(CCc1cccs1)CCc1nccs1	5.11%
CN(Cc1cccs1)C1CCC[C@@H]2CN(C(=O)c3cnccn3)C[C@H]12 (some centres undefined)	37.9%
Cc1ncsc1CCN(C)C(=O)c1ccc(Cn2cnnn2)cc1	-0.448%
Cc1cc(O)ncc1NS(=O)(=O)c1cccc(F)c1F	69.9%
Cc1ccc(-c2noc(C(C)(C)NS(C)(=O)=O)n2)cc1F	15.4%
CC(C)N1CCC2(CC1)CC(NCc1ccccn1)c1ccccc1O2 (centres undefined)	7.31%
Cc1cc(Nc2ccc(F)cn2)cc(C2CCCN2)n1 (centres undefined)	34.9%
CC(C)c1nn(C)c(N(C)C)c1CNCCC(=O)N(C)C	3.19%
Cc1cc(CC(=O)N2CCc3cc(Br)sc3C2)n[nH]1	-37.6%
Cc1cc(C)n2ncc(CN3C[C@@H](O)[C@H](Oc4ccccc4)C3)c2n1	-5.71%
COC1CC2(CCN(Cc3ccc4c(c3)OCO4)CC2)C1	37.4%
Cc1cccc(NC(=O)C(C)Nc2cccc(CN3CCOC3=O)c2)c1 (centres undefined)	-18.15%
COc1ccc(C(=O)N2CCCC(NC(=O)C(C)C)C2)c(O)c1 (centres undefined)	-9.19%
CC(C)CC(=O)N1Cc2ccccc2CC1C(=O)Nc1nccs1 (centres undefined)	31.6%
O=c1[nH]c(N2CCCCC2)nc2nccc(-c3ccc4c(c3)OCO4)c12	-5.59%
COc1c(F)cc(-c2cccc3c2OC(CN)C3)cc1F (centres undefined)	27.6%
CCC(C)N(C)S(=O)(=O)c1ccc(CCNC(C)=O)s1 (centres undefined)	13.7%
CNC(=O)CN1CCC(c2cc(OC)cc(OC)c2)C1 (centres undefined)	45.1%
Fc1ccccc1C1(CNC2CCOC3(CCOCC3)C2)CCCC1 (centres undefined)	14.4%
Cc1ncccc1CNCC1CCCN1c1cccnn1 (centres undefined)	7.67%
c1coc(CNCC2Cn3nncc3CO2)c1 (centres undefined)	62.9%
Fc1ccc(CN2CCCC3(COCCN(Cc4c[nH]nn4)C3)C2)cc1 (centres undefined)	61.5%

SMILES	INHIBITION
COCCC(=O)N1CCn2cc(CN3CCN(C)CC3)nc2C1	-17.2%
COc1ccccc1C(=O)Nc1c(F)c(C(=O)NC2CCCC2)nn1C	4.48%
Cc1cnn(CCNCC(O)COc2cc(Cl)ccc2Cl)c1 (centres undefined)	50.3%
Cc1ccccc1N1CCCN(C(=O)CC2CN(C(C)C)CCO2)CC1 (centres undefined)	60.3%
COc1ccccc1CN1C[C@@H](F)[C@@H](OCc2nc3ccccc3[nH]2)C1	45.2%
O=C(CCC1CCCC1)N1CCC(c2ncc3c(n2)CCNC3)CC1	73.4%
CCNC(=O)C1(Cc2cc(-c3ccccc3)no2)CCCN(C(C)C)C1 (centres undefined)	4.41%
Cn1cc(CNCC2(O)CCCN(Cc3ccc(F)c(F)c3)C2=O)cn1 (centres undefined)	-34%
Cn1ncc(NC(=O)Cn2cc(-c3ccc(F)cn3)cn2)n1	77.9%
Fc1ccc(C2(CNCCc3cccs3)CCOC2)cc1 (centres undefined)	63.1%
CNC(=O)[C@H]1C[C@H]2CN(Cc3ccccc3)C[C@@H]1O2	1.7%
Cc1cc(C(=O)N(C)C)nc(C2(C)CCCN2c2ccnc(C)n2)n1 (centres undefined)	-41.025%
Cc1csc2c(=O)n3c(nc12)CCN(C(=O)c1cccnc1)CC3	36.4%
CNC(=O)CS(=O)(=O)Cc1cc(Cl)c2c(c1)OCCCO2	6.14%
CN(C)C(=O)N1CC[C@H]2[C@H]1CCN2c1nncs1	2.4%
Cc1nnc(N2C[C@H](OCC3CCCC3)[C@H]3OCCC[C@H]32)s1	-34.7%
Cc1ccccc1OCC(=O)N1CC[C@]2(C[C@@H](OCC3CC3)CO2)C1	-0.813%
CN(C)Cc1ccnc(NS(=O)(=O)Cc2cccc(F)c2)c1	27%
CC(C)c1cc(NC(=O)Cn2ccc(=O)c3ccccc32)[nH]n1	6.72%
COCCn1ccnc1CN1CCc2[nH]cnc2C1c1cnn(C)c1C (centres undefined)	32.2%
CN(C)c1nc2ncc(Cl)cc2cc1C#N	-8.35%
